Shown is part of a subset that was picked to be rich in the strongest signals.
Experiments:
Experiment in all cases: glycan array binding signal (z-score within array); higher = stronger binding
Details in all cases: glycan notation: IUPAC condensed, linker removed
[1] = molecular target: Fuc(a1-2)Gal(b1-3)GalNAc(a1-3)[Fuc(a1-2)]Gal(b1-4)Glc
Method in brief: (§1)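 The binding signal is a Z-score computed within each array. Data were drawn from 3228 arrays in the Consortium for Functional Glycomics database, restricted to those with a known protein sequence. Scores were averaged over arrays of the same protein sequence at different concentrations or buffers, and over linkers, and negative values can be taken as non-binding.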

[2] = molecular target: Fuc(a1-2)Gal(b1-3)[Fuc(a1-4)]GlcNAc(b1-2)Man(a1-3)[Fuc(a1-2)Gal(b1-3)[Fuc(a1-4)]GlcNAc(b1-2)Man(a1-3)]Man(b1-4)GlcNAc(b1-4)GlcNAc
Method in brief: as §1

[3] = molecular target: Fuc(a1-2)Gal(b1-4)Fuc(a1-3)]GlcNAc(b1-2)Man(a1-3)[Fuc(a1-2)Gal(b1-4)[Fuc(a1-3)]GlcNAc(b1-2)Man(a1-6)]Man(b1-4)GlcNAc(b1-4)GlcNAc
Method in brief: as §1

[4] = molecular target: Fuc(a1-2)Gal(b1-4)GlcNAc(b1-3)Gal(b1-4)GlcNAc
Method in brief: as §1

[5] = molecular target: Fuc(a1-2)Gal(b1-4)GlcNAc(b1-3)Gal(b1-4)GlcNAc(b1-3)Gal(b1-4)GlcNAc
Method in brief: as §1

[6] = molecular target: Fuc(a1-2)Gal(b1-4)GlcNAc(b1-3)[Fuc(a1-3)[Gal(b1-4)]GlcNAc(b1-6)]Gal(b1-4)Glc
Method in brief: as §1

[7] = molecular target: Fuc(a1-2)[Gal(a1-4)]Gal(b1-4)GlcNAc
Method in brief: as §1

[8] = molecular target: Fuc(a1-2)[GalNAc(a1-3)]Gal(b1-3)GalNAc(a1-3)[Fuc(a1-2)]Gal(b1-4)GlcNAc
Method in brief: as §1

[9] = molecular target: Fuc(a1-2)[GalNAc(a1-3)]Gal(b1-3)GlcNAc(b1-6)GalNAc
Method in brief: as §1

[10] = molecular target: Fuc(a1-3)[Gal(b1-4)]GlcNAc(b1-3)Gal(b1-3)[Fuc(a1-4)]GlcNAc
Method in brief: as §1

[11] = molecular target: Gal(a1-4)Gal(b1-3)GlcNAc(b1-2)Man(a1-3)[Gal(a1-4)Gal(b1-3)GlcNAc(b1-2)Man(a1-6)]Man(b1-4)GlcNAc(b1-4)GlcNAc
Method in brief: as §1

Gal(b1-3)GalNAc(b1-3)Gal = molecular target: Gal(b1-3)GalNAc(b1-3)Gal
Method in brief: as §1

[12] = molecular target: Gal(b1-3)GlcNAc(b1-3)Gal(b1-4)Glc
Method in brief: as §1

[13] = molecular target: Gal(b1-3)[Fuc(a1-4)]GlcNAc(b1-3)Gal(b1-3)[Fuc(a1-4)]GlcNAc
Method in brief: as §1

[14] = molecular target: Gal(b1-4)GalNAc(a1-3)[Fuc(a1-2)]Gal(b1-4)GlcNAc
Method in brief: as §1

[15] = molecular target: Gal(b1-4)GlcNAc(b1-2)[Gal(b1-4)GlcNAc(b1-4)]Man(a1-3)[Gal(b1-4)GlcNAc(b1-2)Man(a1-6)]Man(b1-4)GlcNAc(b1-4)GlcNAc
Method in brief: as §1

[16] = molecular target: Gal(b1-4)GlcNAc(b1-3)Gal(b1-3)GalNAc
Method in brief: as §1

[17] = molecular target: Gal(b1-4)GlcNAc(b1-3)Gal(b1-4)GlcNAc(b1-2)[Gal(b1-4)GlcNAc(b1-3)Gal(b1-4)GlcNAc(b1-6)]Man(a1-6)[Gal(b1-4)GlcNAc(b1-3)Gal(b1-4)GlcNAc(b1-2)Man(a1-3)]Man(b1-4)GlcNAc(b1-4)[Fuc(a1-6)]GlcNAc
Method in brief: as §1

[18] = molecular target: Gal(b1-4)GlcNAc(b1-3)Gal(b1-4)GlcNAc(b1-3)Gal(b1-4)GlcNAc(b1-2)Man(a1-3)[Gal(b1-4)GlcNAc(b1-3)Gal(b1-4)GlcNAc(b1-3)Gal(b1-4)GlcNAc(b1-2)Man(a1-6)]Man(b1-4)GlcNAc(b1-4)GlcNAc
Method in brief: as §1

[19] = molecular target: Gal(b1-4)GlcNAc(b1-3)Gal(b1-4)GlcNAc(b1-3)Gal(b1-4)GlcNAc(b1-2)[Gal(b1-4)GlcNAc(b1-3)Gal(b1-4)GlcNAc(b1-3)Gal(b1-4)GlcNAc(b1-6)]Man(a1-6)[Gal(b1-4)GlcNAc(b1-3)Gal(b1-4)GlcNAc(b1-3)Gal(b1-4)GlcNAc(b1-2)Man(a1-3)]Man(b1-4)GlcNAc(b1-4)[Fuc(a1-6)]GlcNAc
Method in brief: as §1

[20] = molecular target: Gal(b1-4)GlcNAc(b1-3)Gal(b1-4)GlcNAc(b1-6)[Gal(b1-3)]GalNAc
Method in brief: as §1

[21] = molecular target: Gal(b1-4)GlcNAc(b1-3)[GlcNAc(b1-6)]Gal(b1-4)GlcNAc
Method in brief: as §1

Gal3S(b1-4)Glc6S = molecular target: Gal3S(b1-4)Glc6S
Method in brief: as §1

[22] = molecular target: Gal3S(b1-4)[Fuc(a1-3)]Glc6S
Method in brief: as §1

Gal3S4S(b1-4)GlcNAc = molecular target: Gal3S4S(b1-4)GlcNAc
Method in brief: as §1

GalNAc(a1-3)Gal = molecular target: GalNAc(a1-3)Gal
Method in brief: as §1

[23] = molecular target: GalNAc(a1-3)GalNAc(b1-3)Gal(a1-4)Gal(b1-4)Glc
Method in brief: as §1

[24] = molecular target: GalNAc(b1-3)Gal(a1-4)Gal(b1-4)GlcNAc(b1-3)Gal(b1-4)Glc
Method in brief: as §1

Glc(a1-4)Glc = molecular target: Glc(a1-4)Glc
Method in brief: as §1

Glc(a1-6)Glc(a1-6)Glc = molecular target: Glc(a1-6)Glc(a1-6)Glc
Method in brief: as §1

B1: Epa11 (Candida glabrata) (protein)
chain: MGSSHHHHHHSSGLVPRGSHMASSNAPNYPVGCSPSVGTQLTPGLSLEVYAYPMDGNNGYCWNATYKDPEFPRSGYLKNKLLGKADGVVGPLNFLAKNKDCSPKVDTLPAGFNFPQPITVTNFTMVLFGYLAPKQSGKYTFKLLADDLLLLNLGATNAFDCCNREATKNNLGEFLAYNLWPNQDKNVTVYLEKGVYYPLRLFFNNRDGGSQLDFSYYFNDSPAPLTDFSGMFFSVPDGAECPARI
glycan array binding signal (z-score) [1]: -0.518
glycan array binding signal (z-score) [2]: -0.183
glycan array binding signal (z-score) [3]: 2.88
glycan array binding signal (z-score) [4]: -0.92
glycan array binding signal (z-score) [5]: -0.015
glycan array binding signal (z-score) [6]: 0.437
glycan array binding signal (z-score) [7]: 0.294
glycan array binding signal (z-score) [8]: -0.24
glycan array binding signal (z-score) [9]: -0.276
glycan array binding signal (z-score) [10]: -0.232
glycan array binding signal (z-score) [11]: 1.7
glycan array binding signal (z-score) (Gal(b1-3)GalNAc(b1-3)Gal): -0.185
glycan array binding signal (z-score) [12]: -0.214
glycan array binding signal (z-score) [13]: 2.35
glycan array binding signal (z-score) [14]: -0.453
glycan array binding signal (z-score) [15]: -0.412
glycan array binding signal (z-score) [16]: -0.415
glycan array binding signal (z-score) [17]: 1.98
glycan array binding signal (z-score) [18]: 2.67
glycan array binding signal (z-score) [19]: 1.94
glycan array binding signal (z-score) [20]: 1.77
glycan array binding signal (z-score) [21]: -0.836
glycan array binding signal (z-score) (Gal3S(b1-4)Glc6S): 0.304
glycan array binding signal (z-score) [22]: 1.71
glycan array binding signal (z-score) (Gal3S4S(b1-4)GlcNAc): -0.9
glycan array binding signal (z-score) (GalNAc(a1-3)Gal): -0.428
glycan array binding signal (z-score) [23]: -0.437
glycan array binding signal (z-score) [24]: -0.094
glycan array binding signal (z-score) (Glc(a1-4)Glc): -1.42
glycan array binding signal (z-score) (Glc(a1-6)Glc(a1-6)Glc): -0.516

From the supplement of paper PMC8728848
